# A selection: hits, their analogues and other compounds. The true share with any hit is near 2.7%.
# Mcl1 Noxa PPI = Mcl-1/Noxa interaction inhibition. Q07820. TR-FRET Mcl-1/Noxa peptide binding, 2 h. inhibition, % at 21.7 µM. hit rate 1.5% among 220,000. AID 1022;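 active = compounds that cut the protein-peptide binding signal by more than 50% relative to plate controls in a single-dose test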;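 note: His-tagged Mcl-1 with rhodamine Noxa BH3 peptide and terbium anti-His antibody; 0% = Mcl-1 plus Noxa peptide wells and 100% = peptide-only wells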
# 14-3-3 Bad inh = disrupts binding of bovine 14-3-3 zeta to phospho-Bad peptide; P63103; TR-FRET 14-3-3zeta/Dy647-pBad peptide displacement, 1 h; inhibition, % at 21.7 µM; hit rate 0.71% among 220,000;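 active = inhibition above about 70%, limit read from the data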;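 note: 0% = full 14-3-3 plus peptide FRET controls and 100% = background without 14-3-3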
# Target sequence (P63103 whole entry, looked up): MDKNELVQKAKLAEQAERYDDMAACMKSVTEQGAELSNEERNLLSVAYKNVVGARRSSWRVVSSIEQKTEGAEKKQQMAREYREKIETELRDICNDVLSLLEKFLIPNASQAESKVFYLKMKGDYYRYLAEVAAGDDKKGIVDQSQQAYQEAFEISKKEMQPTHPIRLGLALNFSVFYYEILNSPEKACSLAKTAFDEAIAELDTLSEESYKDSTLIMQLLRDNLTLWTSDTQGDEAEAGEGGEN
# Bim-Mcl-1 = inhibitors of Bim-Mcl-1 interaction, human. inhibition, % at 10 µM. hit rate 0.1% among 190,000. Q07820. Bead-based flow cytometry, Bim peptide-Mcl-1 binding. AID 1009; in the data active = inhibition above about 40%;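 note: 0% = no compound tracer wells and 100% = peptide blocker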
# Pf gametocyte = inhibitors of late stage P. falciparum gametocyte viability; hit rate 0.065% among 150,000; P. falciparum stage V gametocytes, ATP luminescence, 24 h; inhibition, % at 10.9 µM;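 active = inhibition above the mean plus 3 SD of compounds within the control limits, set per campaign, cut at about 38% in these data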;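 note: 0% = DMSO wells and 100% = medium only without gametocytes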
# eIF4E 4G PPI = eIF4E/eIF4G interaction inhibition in translation initiation | TR-FRET eIF4E-eIF4GI(517-606) binding, 2 h | inhibition, % at 21.7 µM | hit rate 0.37% among 220,000 | AID 782;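 active = inhibition above about 30%, limit read from the data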;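 note: 0% = full FRET control wells and 100% = background wells lacking eIF4GI fragment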
# Mcl1-Bid inh = disrupts binding of human Mcl-1 to Bid peptide. Q07820. TR-FRET Mcl-1/Bid-Dy647 peptide binding, 1536-well. inhibition, % at 21.7 µM. hit rate 0.97% among 220,000. AID 1021;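 active = compounds that cut the binding signal by more than half at the single screening dose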;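 note: His-tagged Mcl-1 with europium anti-His antibody binding Bid BH3 peptide; 0% = Mcl-1 plus peptide wells and 100% = peptide-only wells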
# Numbers without * were called inactive; . = no result given; [ ] = another dose, or the depositor's remark.
SMILES,Mcl1 Noxa PPI,14-3-3 Bad inh,Bim-Mcl-1,Pf gametocyte,eIF4E 4G PPI,Mcl1-Bid inh
O=C(CC1CCCCC1)NCC1CCCO1 (configuration not stated),-13,-5,-9,-27,38*,-12
O=C1Nc2ccccc2/C1=C/c1cccnc1,-19,-10,-3,-62,-6,-22
O=C(CNC(=O)c1ccccc1)OCc1nc2ccccc2s1,-15,-1,-4,.,1,-12
CCCNC(=O)c1ccc2c(=O)c(O)c(-c3cccc(Br)c3)[nH]c2c1,-94,-4,.,19,-9,-102
CCOC(=O)C1=C(O)/C(=C\c2ccc(OC)c(OC)c2)N=C1C,13,-2,-3,.,-5,-31
O=[N+]([O-])c1cccnc1NCc1cccs1,-14,3,1,22,-1,3
CC(=O)Nc1cccc(OCC(=O)Nc2sccc2C(N)=O)c1,52*,1,.,-14,3,0
CCn1c(O)c(/C=N/N=C2CCCCC2)c2cc(C3=NNC(=O)CC3)ccc21,20,-14,.,-9,-1,-58
O=C(CNC(=O)c1ccc([N+](=O)[O-])cc1)N/N=C\c1ccc(OC(=O)c2ccccc2)cc1,42,61,19,.,-60,75*
Cc1nc(C)c(C(=O)NCc2ccccc2Cl)o1,10,13,-5,.,4,-27
COc1cc(/C=N/NC(=O)c2ccc(COc3ccccc3Cl)o2)cc(Br)c1O,73*,38,-19,.,12,40
CCOC(=O)C1CCCN(c2c(N3CCN(c4cccc(Cl)c4)CC3)c(=O)c2=O)C1 (configuration not stated),-1,5,-4,.,-2,86*
O=C1/C(=C/C=C/c2ccco2)SC(=S)N1NS(=O)(=O)c1ccccc1,111*,89*,.,8,34*,74*
CC(=O)c1cccc2c(O)c(C3=Nc4ccccc4C3=O)[nH]c12,62*,-14,2,.,5,-39
Cn1c(CSCc2ccc(Cl)cc2)nnc1SCC(=O)Nc1nccs1,18,-11,1,.,-1,7
COc1ccccc1N1CCN(C2CCN(C(=O)c3cc(OC)c(OC)c(OC)c3)CC2)CC1,20,79*,4,8,4,35
CN1CCN(c2ccc([N+](=O)[O-])cc2/C=N/NC(=O)c2cccc([N+](=O)[O-])c2)CC1,91*,-4,-3,-1,-1,0
O=C1C2CC=C(Cl)CC2C(=O)N1CCN1CCOCC1 (configuration not stated),2,22,-5,18,1,-25
CN(CC1CCOCC1)C(=O)CC1C(=O)NCCN1Cc1ccc(-c2ccccc2)cc1 (configuration not stated),8,-1,1,.,3,3
Cc1cccc(OCCCCCn2ccnc2)c1,16,70,3,-7,5,51*
NC1=NC(=O)/C(=C\c2ccco2)S1,57*,21,.,-7,2,-69
O=C(Oc1ccc(NC2=C(Cl)C(=O)c3ccccc3C2=O)cc1)c1ccc([N+](=O)[O-])cc1,92*,25,-2,.,6,70*
CCSc1ccc2nnc(-c3cccc(F)c3)n2n1,18,3,-6,-2,56*,-19
CCN(CC(=O)Nc1ccc2c(c1)OCCO2)S(=O)(=O)c1cccs1,4,-4,-3,7,-5,64*
Cc1ccc(C(=O)N(C)CC(=O)Nc2ccc(F)c(F)c2F)o1,-15,-9,-1,13,5,-10
SMILES,Mcl1 Noxa PPI,14-3-3 Bad inh,Bim-Mcl-1,Pf gametocyte,eIF4E 4G PPI,Mcl1-Bid inh
CCC12CN3CCN(CC(C3)/C1=N\NC(=O)c1ccc(F)cc1)C2,4,-18,-1,2,-1,-36
C=CCN1c2ccccc2[C@]23C[C@@H](C(=O)OC)N(C(=O)NCCC)C2=NC(C(=O)OC)=C(C(=O)OC)[C@H]13,-2,-2,.,7,-9,7
O=C(/C=C/c1ccco1)Nc1ccccc1C(=O)O,52*,34,2,-18,8,-56
COc1ccc(C(C(=O)Nc2ccc(C(C)C)cc2)N(Cc2ccco2)C(=O)CC2NC(=O)NC2=O)cc1 (configuration not stated),15,0,2,-2,0,0
CC(C)(C)C1CCc2c(C(=O)NNC(=O)CCC(=O)O)csc2C1 (configuration not stated),104*,-1,-6,.,4,-8
COc1ccc(Cl)cc1C(=O)Nc1ccccc1N1CCN(C)CC1,56*,1,0,.,0,-8
Cc1cc(C)c2cc3c(N)c(C(=O)N4CCOCC4)sc3nc2c1,20,-9,-2,7,6,11
COC(=O)c1ccccc1NC(=O)COC(=O)/C=C/c1ccco1,9,6,-2,18,6,95*

# Screening data from PubChem BioAssay.
